This is a sample that favours compounds with a hit; in the whole collection about 2.3% have one here.
Bim-Mcl-1: inhibitors of Bim-Mcl-1 interaction, human | Q07820 | Bead-based flow cytometry, Bim peptide-Mcl-1 binding | inhibition, % at 10 µM | hit rate 0.1% among 190,000 | AID 1009; in the data active = inhibition above about 40%;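 also: 0% = no compound tracer wells and 100% = peptide blocker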
MCL1-BIM inh: MCL1-BIM-BH3 interaction inhibition (human); GST-MCL1 / FITC-Bim-BH3 fluorescence polarization; inhibition, % at 10.9 µM; hit rate 0.68% among 320,000;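 active = inhibition above the mean inhibition of all tested compounds plus 3 SD, set per campaign, cut at about 40% in these data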;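 also: 0% = DMSO wells and 100% = unlabeled Bim-BH3 peptide control; higher means more loss of mP so more displacement of Bim peptide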
Mcl1 Noxa PPI: disrupts binding of human Mcl-1 to Noxa peptide; TR-FRET Mcl-1/Noxa peptide binding, 2 h; inhibition, % at 21.7 µM; hit rate 1.5% among 220,000; AID 1022;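 active = compounds that cut the protein-peptide binding signal by more than 50% relative to plate controls in a single-dose test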;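 also: His-tagged Mcl-1 with rhodamine Noxa BH3 peptide and terbium anti-His antibody; 0% = Mcl-1 plus Noxa peptide wells and 100% = peptide-only wells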
Mcl1-Bid inh: disrupts binding of human Mcl-1 to Bid peptide | TR-FRET Mcl-1/Bid-Dy647 peptide binding, 1536-well | inhibition, % at 21.7 µM | hit rate 0.97% among 220,000 | AID 1021;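 active = compounds that cut the binding signal by more than half at the single screening dose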;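 also: His-tagged Mcl-1 with europium anti-His antibody binding Bid BH3 peptide; 0% = Mcl-1 plus peptide wells and 100% = peptide-only wells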
GLD-1 RNA inh: GLD-1-TGE RNA interaction inhibition (C. elegans) | Q17339 | purified GLD-1 + fluorescein TGE RNA, fluorescence polarization | inhibition, % at 5.96 µM | hit rate 0.44% among 320,000 | AID 2280;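 active = percent inhibition above a per-plate cutoff, the plate mean of test compounds plus 3 SD, cut at about 30% in these data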;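 also: 0% = DMSO wells with GLD-1 and probe and 100% = wells lacking GLD-1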
Target sequence (Q17339 whole entry, looked up): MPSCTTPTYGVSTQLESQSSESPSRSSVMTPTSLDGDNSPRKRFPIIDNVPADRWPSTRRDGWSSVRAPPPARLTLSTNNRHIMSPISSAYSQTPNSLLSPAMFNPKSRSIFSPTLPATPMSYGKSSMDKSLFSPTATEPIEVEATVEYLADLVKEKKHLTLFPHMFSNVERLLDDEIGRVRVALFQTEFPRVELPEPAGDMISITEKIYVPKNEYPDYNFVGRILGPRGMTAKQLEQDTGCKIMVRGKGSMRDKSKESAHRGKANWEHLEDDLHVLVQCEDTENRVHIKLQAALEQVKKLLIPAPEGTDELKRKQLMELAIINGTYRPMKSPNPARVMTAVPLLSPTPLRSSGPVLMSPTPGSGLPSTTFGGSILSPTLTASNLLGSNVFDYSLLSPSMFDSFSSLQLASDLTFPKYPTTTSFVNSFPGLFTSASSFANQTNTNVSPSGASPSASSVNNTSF
Bcl-xL primary: blocks human Bcl-xL binding to Bim BH3 peptide. Q07817. GST-Bcl-xL / FITC-Bim BH3 peptide fluorescence polarization. hit rate 0.7% among 320,000. inhibition, % at 10.9 µM;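 active = inhibition above the mean of all tested compounds plus 3 SD, cutoff set per campaign, cut at about 30% in these data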;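 also: 0% = DMSO wells and 100% = unlabeled Bim-BH3 peptide competitor; inhibitors lower millipolarization by displacing the labeled peptide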
GLD-1 TGE cf: confirmation of C. elegans GLD-1 TGE RNA binding inhibitors; hit rate 10% among 550; shares compounds with GLD-1 RNA inh; GLD-1/FL-TGE RNA fluorescence polarization, biochemical; inhibition, % at 5.96 µM;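 active = average inhibition across triplicates above the hit cutoff set in the primary screen, cut at about 32% in these data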;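 also: 0% = GLD-1 with RNA probe and DMSO and 100% = wells lacking GLD-1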
* = called active by the depositor; . = not tested or not shown.

SMILES	Bim-Mcl-1	MCL1-BIM inh	Mcl1 Noxa PPI	Mcl1-Bid inh	GLD-1 RNA inh	Bcl-xL primary	GLD-1 TGE cf
C=CCC(C)(NCc1ccccc1)c1ccc(C)cc1 (stereo unspecified)	-5	2	16	-8	0	4	.
Cc1cc2cc(CNC(=O)c3ccc4c(c3)OCO4)ccc2n1C	0	29	30	-15	44*	33*	6
COc1ccc(CC(=O)NCc2ccc3c(c2)cc(C)n3C)cc1OC	1	-1	7	-46	6	3	.
CCC1CCc2sc(C(=O)NCC(c3ccc(OC)cc3)N3CCCC3)cc2C1 (stereo unspecified)	.	6	.	.	49*	6	-5
Cc1nc(SCC(=O)Nc2nc3ccccc3s2)c(C#N)c(C)c1C	-6	-9	17	-35	1	-1	.
CO/N=C\Cc1oc(=O)c(NC(=O)c2ccccc2)cc1C(=O)OC	-1	34	12	-87	37*	36*	-10
CCN(CC)CCNC(C(=O)Nc1cc(C(F)(F)F)ccc1Cl)c1ccccc1 (stereo unspecified)	-3	-21	23	-51	35*	-6	0
COc1ccc(C2=Nn3c(nnc3-c3ccco3)SC2)cc1	8	6	8	-10	6	13	.
CCCCC1=CC2=C(c3ccco3)C(=O)C(C)(OC(=O)c3ccc(OC)cc3)C(=O)C2=CN1c1ccc(OC)cc1 (stereo unspecified)	.	32	20	-107	33*	30*	4
O=C(C1=C[C@@H]2[C@H]3C(=O)N(c4ccc(Cl)cc4)C(=O)[C@H]3[C@@H](C(=O)c3ccc(Cl)cc3)N2C=C1)c1ccccc1	1	-21	-6	-63	7	4	.
O=C(CC1N=C2c3ccccc3N=C(SCc3ccc(Cl)cc3)N2C1=O)NCc1ccco1 (stereo unspecified)	1	30	21	3	39*	24	16
COc1ccc2cc(CCNC(=O)c3ccco3)c(=O)[nH]c2c1	.	1	.	.	-7	3	.
O=C(CCc1ccccc1)NCc1ccccc1	-7	-4	-5	-19	-10	3	.
O=C(CNC(=O)c1cccnc1)N/N=C/c1ccc(O)cc1O	.	20	.	.	33*	21	11
Cc1ccc(C2C(C#N)=C(N)Oc3cc4c(cc32)OCO4)cc1 (stereo unspecified)	-2	-6	17	-26	1	-1	.
COc1ccc(S(=O)(=O)C(C#N)c2nc3ccccc3nc2N2CCC(C)CC2)cc1 (stereo unspecified)	.	47*	.	.	42*	49*	5
CC(=O)Oc1ccc(C(=O)[C@H]2[C@H]3C(=O)N(c4ccccc4)C(=O)[C@H]3[C@@H]3C=CC=NN32)cc1	-1	22	21	-35	31*	26	3
CC1CN(C(=O)C2CC2)C(C)CN1C(=O)C1CC1 (stereo unspecified)	-5	3	-3	-11	34*	2	-5
COC(=O)c1ccc(NC(=O)CSc2nnc(-c3ccccc3Br)n2-c2ccccc2)cc1	.	-5	.	.	46*	1	-5
COc1ccc(C)cc1Nc1n[n+](C)c(-c2ccc(O)cc2O)s1	.	8	.	.	-4	1	.
O=C(CCN1C(=O)c2ccccc2S1(=O)=O)Nc1nc2c(s1)CCCC2	-1	-3	10	-8	1	-1	.
NS(=O)(=O)c1ccc(CCNS(=O)(=O)c2ccc(Cl)nc2)cc1	.	-2	9	-9	8	0	.
CN(C(=O)CCNC(=O)N1CC(=O)Nc2ccccc21)C1CCCCC1	.	6	.	.	6	2	.
O=C(O)[C@@H]1[C@@H]2C[C@@H]2CN1c1ncccc1[N+](=O)[O-]	-1	47*	19	-32	39*	47*	-2
CCCn1c(N)c(N(CCOC)C(=O)Cc2ccc(S(=O)(=O)N3CCOCC3)s2)c(=O)[nH]c1=O	.	39	.	.	38*	41*	51*
SMILES	Bim-Mcl-1	MCL1-BIM inh	Mcl1 Noxa PPI	Mcl1-Bid inh	GLD-1 RNA inh	Bcl-xL primary	GLD-1 TGE cf
Nc1cccc2c1C(=O)N(C(=O)c1cccc(S(=O)(=O)N3CCCCCC3)c1)C2=O	-1	31	6	-15	38*	28	15
COc1ccc(-c2nn(-c3ccccc3)cc2/C=C(\CC(=O)O)c2nc3ccccc3s2)cc1OC	0	0	12	-26	-7	3	.
CCC/C=N/NC(=O)c1cc(Br)ccc1O	-1	16	6	2	0	5	.
CCSc1nc2ccccc2n1CC(N)=O	-7	3	12	-11	2	6	.
CC(=O)Nc1c2c3c(cccc3n(C)c1=O)C(=O)c1ccccc1-2	0	50*	10	-15	32*	47*	8
Cn1cc(C(=O)c2ccc(Cl)cc2Cl)cc1C=O	2	2	-11	-14	-1	5	.
CCOC(=O)CC(=O)CSc1nc2ccc(OC)cc2cc1C	0	47*	12	-15	34*	36*	-5
COCC(=O)NCc1ccc2c(c1)cc(C)n2C	-2	33	2	-9	36*	30	14
Cc1ccc(NCc2ccccc2O)cc1C	-1	1	17	-43	7	4	.
Cc1cccc(S(=O)(=O)C(C#N)c2nc3ccccc3nc2N2CCOCC2)c1 (stereo unspecified)	-3	27	25	24	41*	32*	-2
O=C(OCC(=O)N1CCN(C(=O)c2ccco2)CC1)c1sc2cc(F)ccc2c1Cl	-4	38	24	-3	36*	60*	-5
CCOC(=O)NC(=O)C(/C=N/c1sccc1C(=O)OC)=C(\C)O	0	9	-16	-26	46*	17	3
CCNC(=O)CC1SC(=Nc2ccc(C)c([N+](=O)[O-])c2)N(C)C1=O (stereo unspecified)	.	-1	.	.	31*	5	1
O=C(/C=C/c1ccc(Cl)cc1)NCc1cccs1	-7	9	0	-8	65*	7	12
CCOC(=O)c1cc2c(ccn2C)n1CC(=O)N(Cc1ccccc1)c1ccccc1	-3	2	16	-62	36*	6	56*
COC(=O)c1ccc(CNC(=O)Cn2nnnc2CN(C)C(C)C)cc1	.	6	.	.	138*	4	-4
